Test results as given in PubChem BioAssay (NCATS).
Where “and” joins values, the source holds several entries; their conditions need not be identical. Equal values may be shown once. Inconclusive results are not listed. Calls of active or inactive are those of the source. Unless noted, calls follow the shape of the dose curve; as a rule, active = well fitted curve in either direction with a large enough effect (not every such curve was filed as active); inconclusive = small, poorly fitted or top-dose-only effect, or another doubt; inactive = flat fitted curve, though single readings scatter.

Tests used:
[1] = AP1 Signaling Pathway (AID 357);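 also: ME-180 reporter cells stimulated with EGF at its EC50 level; % is scaled to controls: 0 for no effect and ±100 for the full control effect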
Procedure, shortened: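 First, ME-180 AP-1-bla cells were cultured overnight at 37 °C in low-serum Opti-MEM. Next, titrated compounds with EC50 EGF were incubated 5 hours. Finally, CCF4 was added for 2.5 hours and the 460/530 nm ratio recorded.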

[2] = biological target: Cytochrome P450 1A2 (Homo sapiens) (UniProt P05177); assay: p450-cyp1a2 (AID 410; calls by dose curve; also: potency is read from the fitted curve at half-maximal effect;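 as to activity change, negative = inhibition: -100% = full effect of reference inhibitor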)
Procedure, shortened: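 20nM CYP1A2, 100uM Luciferin-ME (=Km), 100mM KPO4; cpd 10 min RT; +NADPH regen, 60 min RT; stop/detect 20 min; luminescence. Normalized to furafylline 57 uM = full inhibition.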

[3] = NFAT Signaling Pathway (AID 444); conditions: Jurkat NFAT-bla M1, carbachol, beta-lactamase ratio, 5 h;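 also: carbachol stimulus at about its EC50 of 1 µM final; % is scaled to controls: 0 for no effect and ±100 for the full control effect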
Procedure, shortened: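 Jurkat cells carrying an NFAT-driven β-lactamase reporter and co-transfected muscarinic M1 receptor were treated with compound plus carbachol (1 uM final, an EC50 level) for 5 h at 37 °C. CCF4 loading followed for 1 h at RT; 460/530 nm ratio gave %activity.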

[4] = Stat Signaling Pathway (AID 446); conditions: ME-180 (cervical carcinoma) SIE beta-lactamase reporter, IL-6 stimulated, 5 h;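 also: ME-180 cervical cancer cells given 40 pM IL-6 alongside compound; SIE-controlled beta-lactamase reporter measured as 460/530 nm FRET emission ratio; % is scaled to controls: 0 for no effect and ±100 for the full control effect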
Procedure, shortened: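 Compound effects on IL-6-induced STAT reporter activity were measured in ME-180 cells. After overnight culture, cells were co-treated with 40 pM IL-6 for 5 hrs before beta-lactamase substrate loading at room temperature.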

[5] = biological target: Glucocorticoid receptor (Homo sapiens) (UniProt P04150); assay: GR-GFP Redistribution (AID 450;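 active = compounds whose dose series gives a full or clear partial fitted curve of increased nuclear translocation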; also: potency is read from the fitted curve at half-maximal effect); conditions: U2OS GR-GFP nuclear translocation, laser cytometry, 2 h
[6] = biological target: Glucocorticoid receptor (Homo sapiens) (UniProt P04150); assay: GR-EFC Redistribution (AID 451; calls by dose curve; also: potency is read from the fitted curve at half-maximal effect); conditions: CHO-K1 GR-EFC translocation, beta-gal luminescence, 2 h
Procedure, shortened: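 CHO-K1 cells stably expressing nuclear-localized β-gal enzyme acceptor and GR fused C-terminally to the enzyme donor fragment; ligand-driven nuclear translocation restores β-gal by complementation. Compounds titrated up to 46 uM final, 2 h at 37 °C; luminescence read.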

[7] = biological target: Mitogen-activated protein kinase 10 (Mus musculus) (UniProt Q61831); assay: JNK3 AlphaScreen Assay (AID 530);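 also: kinase came from lysate of stimulated human HepG2 cells; signal reports phosphorylation of biotinylated GST-cJun 1-79 at Ser73 with 10 µM ATP; % is scaled to controls: 0 for no effect and ±100 for the full control effect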
Procedure, shortened: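 Biotinylated GST-cJun(1-79) served as substrate for JNK3 in HepG2 lysates stimulated with IL-1beta and TNF-alpha. ATP was 10 uM final, pH 7.6. Ser73 phosphorylation was quantified by AlphaScreen (680 nm excitation).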

[8] = Cell Viability - Jurkat (AID 426;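 active = dose-dependent loss of cell ATP signal giving a full or clear fitted curve, ranked by lower potency value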; also: potency is read from the fitted curve at half-maximal effect); conditions: qHTS
Procedure, shortened: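 Luminescent ATP read-out (CellTiter-Glo, 20 min at room temperature) after 40 hr compound exposure at 37 °C of Jurkat E6-1 cells, 5000/well. Decreased ATP taken as cytotoxicity; AC50 from standard Hill equation.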

[9] = Cell Viability - MRC5 (AID 434; calls by dose curve;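 also: potency is read from the fitted curve at half-maximal effect; potency reflects cytotoxicity seen as loss of intracellular ATP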); conditions: MRC5 lung fibroblast viability, qHTS
Procedure, shortened: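 Decrease in intracellular ATP, quantified by luciferase light output, reflects compound toxicity toward MRC5 cells exposed for 40 hr in complete culture medium. Concentration-response curves, scaled between DMSO and 100 uM tamoxifen, gave AC50 values.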

[10] = Cell Viability - N2a (AID 540; active = well fitted curve in the direction sought with a large enough effect; an effect the other way counts as inactive or inconclusive;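 also: plate controls were DMSO alone for no effect and tamoxifen control for full effect; nearly all actives have a fitted effect of over 45% in size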); conditions: N2a mouse neuroblastoma cell viability; at 92.2 µM (top of the series)
Procedure, shortened: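 N2a mouse neuroblastoma, 1500 cells/well, 5 hr settle; compound 40 hr, 37 °C; CellTiter-Glo 20 min RT; luminescence; Hill-fit AC50.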

[11] = Cell Viability - NIH 3T3 (AID 541; active = well fitted curve in the direction sought with a large enough effect; an effect the other way counts as inactive or inconclusive;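 also: plate controls were DMSO alone for no effect and tamoxifen positive control for full effect; nearly all actives have a fitted effect of over 25% in size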); conditions: NIH 3T3 cell viability, qHTS; activity change, negative = cytotoxicity: at 92.2 µM (top of the series)
Procedure, shortened: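 qHTS format; 40 hr compound exposure, 37 °C; CellTiter-Glo luminescence (cellular ATP) read-out after 20 min at RT. Decrease in ATP = cytotoxicity; AC50 from standard Hill fit.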

[12] = Cell Viability - H-4-II-E (AID 543; active = well fitted curve in the direction sought with a large enough effect; an effect the other way counts as inactive or inconclusive; also: nearly all actives have a fitted effect of over 35% in size; also: potency is read from the fitted curve at half-maximal effect)
Procedure, shortened: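 qHTS, rat hepatoma H-4-II-E, 1500 cells/well; 40 hr compound exposure, 37 °C; CellTiter-Glo ATP luminescence after 20 min RT; AC50 by standard Hill fit.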

[13] = Cell Viability - SH-SY5Y (AID 544; active = well fitted curve in the direction sought with a large enough effect; an effect the other way counts as inactive or inconclusive;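 also: 0% = DMSO alone and -100% = 100 µM tamoxifen; nearly all actives have a fitted effect of over 55% in size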); conditions: SH-SY5Y neuroblastoma cell viability; viability change, negative = cytotoxic: at 92.2 µM (top of the series)
Procedure, shortened: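 SH-SY5Y, 1500 cells/well, 5 hr pre-incubation 37 °C; cpd 40 hr 37 °C; CellTiter-Glo 20 min RT; luminescence (ATP) read. qHTS concentration-response, Hill fit → AC50. Tamoxifen, doxorubicin as positive controls.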

[14] = Cell Viability - Renal Proximal Tubule (AID 545; active = well fitted curve in the direction sought with a large enough effect; an effect the other way counts as inactive or inconclusive;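 also: 0% = DMSO only and -100% = 100 µM tamoxifen; nearly all actives have a fitted effect of over 40% in size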); conditions: renal proximal tubule cells viability; at 91.7 µM (top of the series) unless noted
Procedure, shortened: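 Rat renal proximal tubule primary cells, 1000/well, exposed to compounds for 40 hr at 37 °C in complete medium; cellular ATP read by CellTiter-Glo luminescence. AC50 from concentration-response fitted with standard Hill equation.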

[15] = Cell Viability - BJ (AID 421; calls by dose curve;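 also: potency is read from the fitted curve at half-maximal effect; cells exposed to compound for 40 hours at 37 °C before readout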); conditions: BJ fibroblast viability, qHTS
Procedure, shortened: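 Luminescent ATP signal (CellTiter-Glo, 20 min at room temperature) served as the read-out of viable BJ cells after 40 hours of compound treatment. Responses were scaled between DMSO and 100 uM tamoxifen, and AC50 values were obtained by Hill modeling.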

[16] = Cell Viability - Hek293 (AID 427;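 active = compounds whose dose-response curve shows a full or clear partial loss of cell viability, called from curve shape rather than a numeric limit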;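 also: potency is read from the fitted curve at half-maximal effect; cells exposed to compound for 40 hours at 37 °C before reading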); conditions: qHTS
Procedure, shortened: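 Luminescent ATP read-out (CellTiter-Glo, 20 min RT) after 40 hr compound exposure at 37 °C in complete medium. Signal normalized to DMSO (basal) and 100 uM tamoxifen (100% inhibition); concentration-response fitted with the standard Hill equation to give AC50.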

[17] = Cell Viability - HepG2 (AID 433; calls by dose curve;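 also: potency is read from the fitted curve at half-maximal effect; potency for ATP loss meaning cytotoxicity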); conditions: qHTS
Procedure, shortened: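 HepG2 cells, 1500 per well, treated 40 hr at 37 °C in complete medium; viability from intracellular ATP by CellTiter-Glo luminescence. Normalized to DMSO and 100 uM tamoxifen; AC50 from Hill fit of qHTS concentration-response.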

[18] = Cell Viability - SK-N-SH (AID 435; calls by dose curve; also: potency is read from the fitted curve at half-maximal effect); conditions: SK-N-SH neuroblastoma cell viability qHTS
Procedure, shortened: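 SK-N-SH neuroblastoma cells (1500/well) treated 40 h at 37 °C in complete medium; viability read as cellular ATP by CellTiter-Glo luminescence. Normalized to DMSO and 100 uM tamoxifen; AC50 from Hill fits of qHTS concentration-response.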

[19] = Cell Viability - HUV-EC-C (AID 542; active = well fitted curve in the direction sought with a large enough effect; an effect the other way counts as inactive or inconclusive; also: % is scaled to controls: 0 for no effect and ±100 for the full control effect; nearly all actives have a fitted effect of over 35% in size)
Procedure, shortened: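 Luminescent ATP read-out (CellTiter-Glo, 20 min room temperature) after 40 hr compound treatment of HUV-EC-C cells at 37 °C. Concentration-response data fitted with the standard Hill equation to give AC50; tamoxifen and doxorubicin served as positive controls.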

Sequence of Glucocorticoid receptor (Homo sapiens) (P04150 whole entry, looked up, the tested form may be a part): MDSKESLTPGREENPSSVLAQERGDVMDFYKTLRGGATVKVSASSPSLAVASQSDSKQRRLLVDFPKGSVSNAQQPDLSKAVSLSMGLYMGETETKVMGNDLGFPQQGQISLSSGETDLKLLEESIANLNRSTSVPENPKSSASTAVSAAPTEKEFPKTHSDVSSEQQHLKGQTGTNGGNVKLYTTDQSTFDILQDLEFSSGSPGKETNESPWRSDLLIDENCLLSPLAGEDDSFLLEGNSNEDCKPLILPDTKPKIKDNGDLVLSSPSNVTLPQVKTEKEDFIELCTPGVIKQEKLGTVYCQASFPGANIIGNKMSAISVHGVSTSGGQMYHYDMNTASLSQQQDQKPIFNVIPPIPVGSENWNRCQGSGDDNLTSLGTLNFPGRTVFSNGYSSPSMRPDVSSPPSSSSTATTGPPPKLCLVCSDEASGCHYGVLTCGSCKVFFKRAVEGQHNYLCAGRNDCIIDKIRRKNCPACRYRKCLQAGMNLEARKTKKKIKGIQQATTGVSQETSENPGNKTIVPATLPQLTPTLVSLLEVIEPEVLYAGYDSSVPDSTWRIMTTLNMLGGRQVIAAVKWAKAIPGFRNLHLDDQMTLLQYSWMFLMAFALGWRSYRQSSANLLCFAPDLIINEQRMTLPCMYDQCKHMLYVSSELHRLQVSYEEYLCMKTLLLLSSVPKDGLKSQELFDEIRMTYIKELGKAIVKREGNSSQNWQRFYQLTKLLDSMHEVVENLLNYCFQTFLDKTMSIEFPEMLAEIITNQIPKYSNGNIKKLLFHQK
Sequence of Cytochrome P450 1A2 (Homo sapiens) (P05177 whole entry, looked up): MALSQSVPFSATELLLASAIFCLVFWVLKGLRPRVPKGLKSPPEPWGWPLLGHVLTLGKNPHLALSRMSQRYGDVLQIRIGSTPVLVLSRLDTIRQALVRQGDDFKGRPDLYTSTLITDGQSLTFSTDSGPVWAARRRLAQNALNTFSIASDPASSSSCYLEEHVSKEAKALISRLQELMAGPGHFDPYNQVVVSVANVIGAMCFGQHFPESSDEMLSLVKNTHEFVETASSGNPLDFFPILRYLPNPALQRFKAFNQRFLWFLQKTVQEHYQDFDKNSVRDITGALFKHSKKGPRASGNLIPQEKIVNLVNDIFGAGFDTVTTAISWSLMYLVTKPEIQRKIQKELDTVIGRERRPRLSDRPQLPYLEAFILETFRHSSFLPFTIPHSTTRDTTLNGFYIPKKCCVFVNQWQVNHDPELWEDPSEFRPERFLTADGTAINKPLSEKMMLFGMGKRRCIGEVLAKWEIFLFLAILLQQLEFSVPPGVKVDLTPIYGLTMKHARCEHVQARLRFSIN

Clc1cccc(N2CCNCC2)c1
active: Potency [2] 15.8 µM
inactive: outcome [1] | activity change, negative = inhibition ([3]; at 38 µM (top of the series)) -4.86% | activity, negative = inhibition ([4]; at 38 µM (top of the series)) 3.38% | Potency [5] > 46 µM | Potency [6] > 46 µM | outcome [7]

COc1ccc(Cc2nccc3cc(OC)c(OC)cc23)cc1OC
inactive: outcome [1] | activity change, negative = inhibition ([3]; at 17.2 µM (top of the series)) -29.4% | activity, negative = inhibition ([4]; at 17.2 µM (top of the series)) -7.28% | activity, negative = inhibition ([4]; at 38 µM (top of the series)) -33.5%

CCCN1CCC[C@@H]2Cc3[nH]ncc3C[C@H]21
inactive: outcome [1] | Potency [2] | activity change, negative = inhibition ([3]; at 17.2 µM (top of the series)) 24.4% | activity change, negative = inhibition ([3]; at 38 µM (top of the series)) 7.41% and -8.14% | activity, negative = inhibition ([4]; at 17.2 µM (top of the series)) 8.2% | activity, negative = inhibition ([4]; at 38 µM (top of the series)) -2.11% and 14.3% | Potency [5] > 46 µM and > 20.6 µM | Potency [6] > 46 µM and > 20.6 µM | outcome [7]

CC[C@@H](CO)NC(=O)[C@@H]1C=C2c3cccc4c3c(cn4C)C[C@H]2N(C)C1
inactive: outcome [1] | activity change, negative = inhibition ([3]; at 17.2 µM (top of the series)) -12.8%

N[C@@H]1C[C@H]1c1ccccc1
active: Potency [2] 15.8 µM
inactive: outcome [1] | activity change, negative = inhibition ([3]; at 38 µM (top of the series)) -3.2% | activity, negative = inhibition ([4]; at 38 µM (top of the series)) 20.3% | outcome [7]

Clc1ccc(COC(Cn2ccnc2)c2ccc(Cl)cc2Cl)cc1 (configuration not stated)
active: Potency [8] 81.7 µM | activity change, negative = cytotoxicity [10] -110% | activity change, negative = cytotoxicity [11] -82% | Potency [12] 39.8 µM | viability change, negative = cytotoxic [13] -84.8% | activity change, negative = cytotoxicity [14] -83.1%
inactive: outcome [1] | Potency [9] 95 µM | activity, negative = inhibition ([4]; at 17.2 µM (top of the series)) -23% | Potency [5] > 20.6 µM | outcome [7]

CCOP(=S)(OCC)Oc1cc(C)nc(C(C)C)n1
inactive: Potency [15] > 92 µM | Potency [8] > 92 µM | Potency [16] > 92 µM | Potency [17] > 92 µM | Potency [9] > 92 µM | Potency [18] > 92 µM | outcome [7] | activity change, negative = cytotoxicity [10] -3.66% | activity change, negative = cytotoxicity [11] -10% | outcome [19] | Potency [12] | viability change, negative = cytotoxic [13] -9.46% | activity change, negative = cytotoxicity [14] -3.55%

O=c1[nH]c2ccccc2n1C1CCN(CCCC(c2ccc(F)cc2)c2ccc(F)cc2)CC1
active: Potency [2] 20 µM and 31.6 µM
inactive: Potency [5] > 46 µM and > 20.6 µM | Potency [6] > 46 µM and > 20.6 µM | outcome [7]

Cc1ncc(CNC(=O)N(CCCl)N=O)c(N)n1
inactive: outcome [1] | activity change, negative = inhibition ([3]; at 38 µM (top of the series)) 3.51% | activity, negative = inhibition ([4]; at 38 µM (top of the series)) -6.98% | Potency [5] > 46 µM | Potency [6] > 46 µM | outcome [7]

Oc1ccccc1-c1ccccc1
inactive: Potency [15] > 92 µM | Potency [16] > 92 µM | Potency [17] > 92 µM | Potency [9] > 92 µM | Potency [18] > 92 µM | outcome [7] | activity change, negative = cytotoxicity [10] -8.25% | activity change, negative = cytotoxicity [11] -15.3% | outcome [19] | Potency [12] | viability change, negative = cytotoxic [13] -9.19% | activity change, negative = cytotoxicity [14] -16.3% [at 91.7 µM, primary cells of rat origin]

Fc1ccc(C(OCCN2CCN(CCCc3ccccc3)CC2)c2ccc(F)cc2)cc1
inactive: outcome [1] | activity, negative = inhibition ([4]; at 17.2 µM (top of the series)) -6.45% | activity, negative = inhibition ([4]; at 38 µM (top of the series)) -18.6% | Potency [5] > 46 µM and > 20.6 µM | Potency [6] > 46 µM and > 20.6 µM | outcome [7]

Oc1ccc(Cl)cc1Cc1ccccc1
inactive: Potency [15] > 92 µM | Potency [8] > 92 µM | Potency [16] > 92 µM | Potency [17] > 92 µM | Potency [18] > 92 µM | outcome [7] | activity change, negative = cytotoxicity [11] -0.588% | outcome [19] | Potency [12] | activity change, negative = cytotoxicity [14] -8.93%

c1ccc2c(c1)Nc1ccccc1S2
inactive: Potency [15] > 92 µM | Potency [8] > 92 µM | Potency [16] > 92 µM | Potency [17] > 92 µM | Potency [9] > 92 µM | Potency [18] > 92 µM | outcome [7] | activity change, negative = cytotoxicity [10] -21.6% | activity change, negative = cytotoxicity [11] -26.2% | outcome [19] | Potency [12] | viability change, negative = cytotoxic [13] -26% | activity change, negative = cytotoxicity [14] -25%

COC1(CS(=O)c2ccccc2)CCN(CCc2c[nH]c3ccc(F)cc23)CC1 (configuration not stated)
inactive: Potency [2] | Potency [5] > 46 µM | Potency [6] > 46 µM | outcome [7]

CCC(COC(=O)c1cc(OC)c(OC)c(OC)c1)(c1ccccc1)N(C)C (configuration not stated)
inactive: activity, negative = inhibition ([4]; at 17.2 µM (top of the series)) -7.98%

CCCC(C)(COC(N)=O)COC(=O)NC(C)C (configuration not stated)
inactive: Potency [15] > 92 µM | Potency [8] > 92 µM | Potency [16] > 92 µM | Potency [17] > 92 µM | Potency [9] > 92 µM | Potency [18] > 92 µM | activity change, negative = inhibition ([3]; at 17.2 µM (top of the series)) -6.68% | activity, negative = inhibition ([4]; at 17.2 µM (top of the series)) 5.53% | outcome [7] | activity change, negative = cytotoxicity [10] 4.75% | activity change, negative = cytotoxicity [11] -2.14% | outcome [19] | Potency [12] | viability change, negative = cytotoxic [13] 1.5% | activity change, negative = cytotoxicity [14] 4.58%
